Bioassay records (PubChem BioAssay)
Pf growth 48h: Primary qHTS for delayed death inhibitors of the malarial parasite plastid, 48 hour incubation; P. falciparum luciferase growth in erythrocytes, 48 h; 310,000 tested, 5.9% active; AID 504832, 2011; Potency, µM (top dose mostly 28.7 µM), hits mostly inhibitors
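Growth was read as firefly luciferase luminescence after a 48 h, 37 C, 5% CO2 exposure of compounds to reporter-bearing P. falciparum cultures (0.1% parasitemia, 2% hematocrit final) in Albumax-supplemented RPMI 1640.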
AmpC detergent: qHTS Inhibitors of AmpC Beta-Lactamase (assay with detergent). Potency, µM (highest dose often 114 µM), most hits filed as inhibitors. 370,000 tested, 0.041% active. P00811. AmpC hydrolysis of nitrocefin, absorbance 480 nm, 0.01% Triton; also: nearly all actives have a fitted effect of over 25% in size
Target sequence (P00811 whole entry, looked up): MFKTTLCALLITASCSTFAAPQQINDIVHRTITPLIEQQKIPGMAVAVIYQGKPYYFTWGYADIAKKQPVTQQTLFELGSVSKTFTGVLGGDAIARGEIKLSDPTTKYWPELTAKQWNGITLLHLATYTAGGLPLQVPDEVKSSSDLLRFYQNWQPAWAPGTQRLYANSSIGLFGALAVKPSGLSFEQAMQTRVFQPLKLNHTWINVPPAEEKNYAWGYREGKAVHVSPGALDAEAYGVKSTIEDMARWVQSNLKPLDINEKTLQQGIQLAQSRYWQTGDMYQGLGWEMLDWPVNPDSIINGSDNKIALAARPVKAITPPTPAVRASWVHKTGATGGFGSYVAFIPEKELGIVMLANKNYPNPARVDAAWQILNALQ
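AmpC (5.3 nM in the dispensed reagent) in 20 mM phosphate pH 7.0 with 0.01% (detergent screen) or 0.0001% Triton X-100 was preincubated with compounds for 15 min at room temperature. Nitrocefin was then added from an 800 uM solution, and hydrolysis was followed at 480 nm.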
HCV inh: qHTS Assay for Inhibitors of Hepatitis C Virus (HCV) | Huh7.5.1 HCVcc-Cre infection, luciferase reporter, 44 h | Potency, µM (titrated, usually from 41.8 µM), usual class: inhibitors | 340,000 tested, 3.4% active | AID 651820, 2012
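Reporter virus HCVcc-Cre (~0.5 moi) infects cells exposed to compound; seeding density 1,000 cells/well with 4 h settling beforehand. Luminescence, 15 sec read, taken 44 h post-infection following a 15 min RT substrate incubation.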
AMA1 RON2 block: qHTS for Inhibitors of AMA1-RON; Towards Development of Antimalarial Drug Lead: Primary Screen; Plasmodium falciparum AMA1 (3D7) - RON2 peptide interaction; Potency, µM (series often up to 58.2 µM), usual class: inhibitors; AlphaScreen AMA1-biotinylated RON2 peptide binding; 360,000 tested, 0.2% active; also: nearly all actives have a fitted effect of over 45% in size
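AMA1 (3D7) with his tag at 25 nM final met compounds first, then biotinylated RON2 peptide at 25 nM; detection used donor plus acceptor beads, 10 µg/mL apiece, read by AlphaScreen after 30 min at room temperature.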
AmpC inh no detg: qHTS Inhibitors of AmpC Beta-Lactamase (assay without detergent). P00811. AID 485341, 2010. AmpC nitrocefin hydrolysis, absorbance 480 nm, 0.0001% Triton. Potency, µM (doses to about 57.1 µM), hits mostly inhibitors. 330,000 tested, 0.52% active; also: nearly all actives have a fitted effect of over 20% in size
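AmpC (5.3 nM in the dispensed reagent) in 20 mM phosphate pH 7.0 with 0.01% (detergent screen) or 0.0001% Triton X-100 was preincubated with compounds for 15 min at room temperature. Nitrocefin was then added from an 800 uM solution, and hydrolysis was followed at 480 nm.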
Pf growth 96h: Primary qHTS for delayed death inhibitors of the malarial parasite plastid, 96 hour incubation. P. falciparum luciferase reporter growth, 96 h. Potency, µM (top dose mostly 28.7 µM), most hits filed as inhibitors. 320,000 tested, 6.9% active
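Parasite growth measured via integrated firefly luciferase reporter in P. falciparum. Infected erythrocytes at 2% hematocrit, 0.05% parasitemia final were treated 96 hours at 37 C under 5% CO2, and luminescence was read.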
Large screens that a line does not name were inactive. Most compounds without a hit are left out; they make up all but 11% or so of the library. Calls follow the shape of the dose curve; as a rule, active = well fitted curve in the direction sought with a large enough effect; inconclusive = small, poorly fitted or top-dose-only effect, or another doubt; inactive = no such curve, though single readings can be large; an effect the other way counts as inactive or inconclusive.

Cc1cccc(C)c1NC(=O)CSc1nnc(-c2ccoc2C)n1C	Pf growth 96h 9.3µM
Cn1c(=O)c2c(nc(Sc3ncccn3)n2Cc2ccccc2Cl)n(C)c1=O	Pf growth 48h inconclusive (no result: Pf growth 96h)
Cc1cc(NC(=O)CSc2nc3ccsc3c(=O)n2CCCCC(=O)O)no1	Pf growth 96h 4.7µM
O=C(CCN1CCOCC1)Nc1ccc2c(c1)CCC2	AmpC detergent inconclusive, HCV inh inconclusive, Pf growth 96h 3.7µM
CCC(O)C1CCN(Cc2cn(Cc3ccccc3)nc2-c2cc3ccccc3o2)CC1 (centres undefined)	Pf growth 48h 5.2µM, HCV inh inconclusive
O=C(Cn1nc(-c2ccccc2)ccc1=O)NCc1ccc2c(c1)OCO2	AmpC detergent inconclusive, Pf growth 96h 1.3µM
Cn1c(CN2CCCCC2)nc2cc(NC(=O)c3cccs3)ccc21	Pf growth 48h 10µM, HCV inh inconclusive
COc1ccc(C(=O)N2CCCC(CCC(=O)N3CCN(c4ccccn4)CC3)C2)cc1 (centres undefined)	Pf growth 48h inconclusive
CCc1ccc2oc(-c3ccc(OC)cc3)cc(=Nc3cccc(C(=O)O)c3)c2c1	HCV inh inconclusive, Pf growth 96h inconclusive
COc1cc(C2c3sc(=O)[nH]c3SC3C(=O)N(c4ccc(Br)cc4)C(=O)C32)ccc1O (centres undefined)	AmpC inh no detg 10µM
Cc1cccc(N2CCN(C(=O)CCc3c(C)nc4ncnn4c3C)CC2)c1C	none (no result: Pf growth 48h, HCV inh, AMA1 RON2 block, AmpC inh no detg, Pf growth 96h)
CCN(C(=O)Cn1c(=O)n(CC2CCC(C(=O)NC)CC2)c(=O)c2sccc21)c1ccccc1 (centres undefined)	none (no result: Pf growth 48h, HCV inh, AMA1 RON2 block, AmpC inh no detg, Pf growth 96h)
COc1ccc(N=c2scc(-c3ccc(S(=O)(=O)N4CCOCC4)cc3)n2CCCO)cc1	Pf growth 48h 12µM, AmpC detergent inconclusive, HCV inh inconclusive (no result: AMA1 RON2 block)
CCOC(=O)C(C)Sc1nnc(Cc2cc(=O)[nH]c(=O)[nH]2)n1-c1ccc(Cl)cc1 (centres undefined)	AmpC detergent inconclusive
CCOC(=O)N1CCC(n2c(SCC(=O)N3CCCC3)nc3ccccc3c2=O)CC1	Pf growth 48h inconclusive, HCV inh inconclusive, Pf growth 96h inconclusive
O=c1c2nncn2c2cccnc2n1CCNc1ncc(C(F)(F)F)cc1Cl	Pf growth 48h inconclusive
COc1cc(/C=C/c2nc3cc(Cl)ccc3c(=O)n2-c2cccc(C(F)(F)F)c2)cc(OC)c1OC	none (no result: Pf growth 48h, HCV inh, AMA1 RON2 block, AmpC inh no detg, Pf growth 96h)
CCC(Oc1ccccc1-c1nnc(-c2ccccc2)o1)C(=O)Nc1ccc(C(C)=O)cc1 (centres undefined)	none (no result: Pf growth 48h, HCV inh, AMA1 RON2 block, AmpC inh no detg, Pf growth 96h)
CCC(C(=O)Nc1cccnc1)c1ccccc1 (centres undefined)	none
COc1ccc(-c2oc3ncn(CCN4CCOCC4)c(=N)c3c2-c2ccc(OC)cc2)cc1	Pf growth 48h 7.38µM, HCV inh 12.6µM, AMA1 RON2 block inconclusive
CCN(CC)S(=O)(=O)c1cc(NC(=O)COC(=O)C2CCC2)ccc1C	Pf growth 48h inconclusive
COCCCNC(=O)c1cc2cc(S(=O)(=O)N3CCCCC3)ccc2n1C	none (no result: Pf growth 48h, HCV inh, AMA1 RON2 block, AmpC inh no detg, Pf growth 96h)
COc1ccc(/C=C/C(=O)c2ccc(O)cc2)cc1COc1ccc(F)cc1	Pf growth 48h inconclusive, AmpC inh no detg 11.2µM, Pf growth 96h inconclusive
O=C(Nc1ccnn1C1CCN(C(=O)Cc2cccc(Cl)c2)CC1)C1CC1	AmpC detergent inconclusive, Pf growth 96h 13µM
O=C(OC[C@H]1O[C@@H](OC(=O)c2cc(O)c(O)c(OC(=O)c3cc(O)c(O)c(O)c3)c2)[C@H](OC(=O)c2cc(O)c(O)c(OC(=O)c3cc(O)c(O)c(O)c3)c2)[C@@H](OC(=O)c2cc(O)c(O)c(OC(=O)c3cc(O)c(O)c(O)c3)c2)[C@@H]1OC(=O)c1cc(O)c(O)c(OC(=O)c2cc(O)c(O)c(O)c2)c1)c1cc(O)c(O)c(OC(=O)c2cc(O)c(O)c(O)c2)c1	Pf growth 48h inconclusive, AmpC detergent inconclusive, HCV inh 11µM, AmpC inh no detg inconclusive, Pf growth 96h 9.3µM (no result: AMA1 RON2 block)
COc1ccccc1-c1noc(-c2ccc(NCc3ccco3)c([N+](=O)[O-])c2)n1	none (no result: Pf growth 48h, HCV inh, AMA1 RON2 block, AmpC inh no detg, Pf growth 96h)
O=C(Cn1ncc2c3ccccc3n(Cc3ccc(F)cc3)c2c1=O)NCCCN1CCCCC1	none (no result: Pf growth 48h, HCV inh, AMA1 RON2 block, AmpC inh no detg, Pf growth 96h)
CCN(CC)CCCNCC(=O)Nc1ccc2c(c1)CCC2	Pf growth 48h inconclusive, HCV inh 10µM
